The list is not random: actives were taken first. Their share in the collection is about 6.8%.
C_diff_growth: C. difficile growth inhibitors, primary screen, HTS; Clostridium difficile clinical isolate growth, OD600, 24 h; hits give low values; growth activity, negative = inhibition, % at 16 µg/mL (by protocol); 86,000 compounds, 0.25% hits; AID 1259249, 2017;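 active = mean growth activity at or below -80% and every replicate also at or below -80%; inconclusive = mean at or below -80% but some replicate above -80%; inactive = mean growth activity above -80%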;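 also: 0% = DMSO wells and -100% = levofloxacin 16 µg/mL wells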
T_cruzi_growth-1: T. cruzi intracellular proliferation inhibitors, primary screen, cell-based, beta-gal Tulahuen parasites, NIH3T3 host, luminescence | T. cruzi beta-gal in NIH3T3, GalScreen luminescence, 90 h | 77,000 compounds, 5.9% hits | inhibition, % at 8.34 µM;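 active = mean inhibition above about 93%, with at least 55% of replicates each passing it, limit read from the data, passing the limit was not always enough; inconclusive = only one of those two conditions holds; inactive = neither condition holds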
Pf_Dd2_inh: P. falciparum Dd2 growth inhibitors, primary screen, SYBR Green fluorescence, single dose replicates; 72 h; hits give low values; activity change, % at 10 µM; 94,000 compounds, 2.3% hits; in the data active = activity change below about -80%; inconclusive = no clear call, values can overlap the other calls
T_cruzi_growth-2: T. cruzi intracellular proliferation inhibitors, confirmation, cell-based, NIH3T3 host, beta-gal parasite, luminescence, cherry-pick. shares compounds with T_cruzi_growth-1. T. cruzi beta-gal in NIH3T3, GalScreen luminescence, 90 h. inhibition, % at 8.35 µM. 5,600 compounds, 72% hits. AID 651739, 2012;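 active = mean replicate inhibition above about 95% and at least 55% of replicates individually reaching it, limit read from the data; inconclusive = only one of the two criteria is met; inactive = neither criterion is met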
T_cruzi_growth-3: inhibitors of intracellular T. cruzi replication, confirmation, NIH3T3 host cells, beta-gal parasites, cherry-pick, set 2; T. cruzi beta-gal in NIH3T3, GalScreen luminescence, 90 h; inhibition, % at 2.09 µM; shares compounds with T_cruzi_growth-1; 5,600 compounds, 21% hits;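 active = mean inhibition above about 95%, with at least 55% of replicates also reaching it, limit read from the data; inconclusive = meets just one of the two conditions; inactive = meets neither condition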;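 also: plate controls were neutral control median for no effect and positive control median for full effect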
3T3_cytotox: cytotoxicity in mouse NIH/3T3 fibroblasts, confirmation, cytotoxicity control for T. cruzi proliferation inhibitor project, cell-based, cherry-pick, single point; shares compounds with T_cruzi_growth-1; NIH/3T3 viability, CellTiter-Glo ATP luminescence, 90 h; cytotoxicity (signal decrease), % at 8.35 µM; 5,600 compounds, 14% hits; AID 651742, 2012;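 active = mean signal decrease across replicates above about 35% based on untreated-well scatter, with enough replicates individually passing, limit read from the data; inconclusive = no rule stated though some were filed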;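 also: 0% = median of neutral control wells and 100% = median of positive control wells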
NIH3T3_tox_2: NIH/3T3 fibroblast cytotoxicity, confirmation, cytotoxicity control, cell-based, cherry-pick, single point, set 2 | shares compounds with T_cruzi_growth-1 | NIH/3T3 viability, CellTiter-Glo ATP luminescence, 90 h | inhibition, % at 24.9 µM | 5,600 compounds, 56% hits | AID 651744, 2012;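 active = mean loss of cell viability signal at or above a set limit, and enough replicates individually reaching it; inconclusive = meets only the mean limit or only the replicate share; inactive = meets neither condition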;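 also: 0% = median of neutral control wells and 100% = median of positive control wells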
Numbers without * were called inactive; ? = inconclusive; · = no result given.

SMILES C_diff_growth T_cruzi_growth-1 Pf_Dd2_inh T_cruzi_growth-2 T_cruzi_growth-3 3T3_cytotox NIH3T3_tox_2
C[C@H]1CCCCO[C@H](CN(C)C(=O)Nc2cccc3ccccc23)[C@@H](C)CN([C@@H](C)CO)C(=O)c2cc(NC(=O)Cc3ccccc3)ccc2O1 -12 97* -84* 104* 118* 22 24*
O=C(O)C[C@H]1C=C[C@@H](NC(=O)CCN2CCCCC2)[C@@H](CO)O1 -1 · -8 · · · ·
O=C(Nc1ccccc1F)N[C@H]1CC[C@H](CC(=O)N2CCCCC2)O[C@H]1CO · 1 8 · · · ·
C[C@@H]1CN([C@@H](C)CO)S(=O)(=O)c2ccc(-c3cccnc3)cc2O[C@@H]1CN(C)C -1 ? 24 97* 92 8 10
CN1C(=O)c2cc(NC(=O)C3CC3)ccc2OC[C@@H]2O[C@H](CC(=O)NCCN3CCCC3)CC[C@@H]21 -3 ? 2 72 88 7 -6
CC(C)CC#Cc1ccc([C@@H]2[C@H]3CN(C(=O)Nc4ccccc4)CCCCN3[C@H]2CO)cc1 57 48 -13 · · · ·
CCCNC(=O)N1[C@@H]2c3ccc(-c4ccc(F)cc4)c(=O)n3C[C@@H]2[C@@H](CO)[C@@H]1C(=O)N1CCCCC1 -2 102* · 0 0 -14 21
C[C@H](CO)N1C[C@H](C)[C@H](CN(C)S(C)(=O)=O)Oc2cc(C3=CCCCC3)ccc2S1(=O)=O 13 88 29 · · · ·
CCCC(=O)Nc1ccc2c(c1)C(=O)N(C)[C@@H]1CC[C@H](CC(=O)Nc3ccccc3)O[C@H]1CO2 11 -54 3 · · · ·
C[C@H](CO)N1C[C@H](C)[C@@H](CN(C)C(=O)Nc2ccc3c(c2)OCO3)Oc2ncc(-c3cncnc3)cc2C1=O 4 104* -1 15 -25 -6 8
COC(=O)[C@@H]1[C@@H](CO)[C@@H]2Cn3c(ccc(-c4cccc(F)c4)c3=O)[C@@H]2N1Cc1ccncc1 1 · 7 · · · ·
C[C@H]1CN([C@@H](C)CO)C(=O)c2cccc(NC(=O)C3CCOCC3)c2O[C@H]1CN(C)Cc1ccc(-c2ccccc2)cc1 3 16 -2 · · · ·
COc1ccc(CN(C)C[C@@H]2Oc3ccc(NS(=O)(=O)c4ccccc4)cc3CC(=O)N([C@H](C)CO)C[C@H]2C)cc1 -2 28 -45 · · · ·
COc1cccc(CNC(=O)c2cc3c(c(-c4cccc(-c5cccc(C#N)c5)c4)n2)[C@@H](CCO)N([S@](=O)C(C)(C)C)C3)c1 · 92 -51 · · · ·
CC(C)NC(=O)N1C[C@@H]2[C@H](c3ccccc31)[C@@H](CO)N2C(=O)c1ccccc1 -1 22 29 · · · ·
CO[C@@H]1CN(C)C(=O)c2cc(NS(=O)(=O)c3ccc(C)cc3)ccc2OC[C@H](C)NC[C@H]1C · 9 4 · · · ·
Cc1ccc(S(=O)(=O)Nc2ccc3c(c2)C(=O)N([C@@H](C)CO)C[C@H](C)[C@@H](CN(C)S(=O)(=O)c2ccc(C)cc2)OCCCC[C@H](C)O3)cc1 · 106* -76 108* 85 -19 -17
COCC(=O)Nc1ccc2c(c1)OC[C@@H](C)N(Cc1ccncc1)C[C@H](C)[C@@H](OC)CN(C)C2=O -4 -19 6 · · · ·
O=C(Nc1ccc(F)cc1)N1CCCCN2[C@H](CO)[C@H](c3ccc(-c4cccc(F)c4)cc3)[C@H]2C1 57 49 -26 · · · ·
Cc1ccc(-c2ccc([C@H]3[C@H](CO)N4CCCCN(S(=O)(=O)c5ccccc5C)C[C@@H]34)cc2)cc1 9 75 -48 · · · ·
C[C@@H](NC(=O)C[C@@H]1CC[C@H]2[C@@H](COC[C@H](O)CN2C(=O)Nc2cc(Cl)cc(Cl)c2)O1)c1ccccc1 · 100* -2 104* 91 30 52*
COc1ccc(S(=O)(=O)N(C)C[C@@H]2OCCCC[C@@H](C)Oc3ccc(NC(=O)NC4CCCCC4)cc3C(=O)N([C@H](C)CO)C[C@H]2C)cc1 3 70 -71 · · · ·
O=C(C[C@@H]1CC[C@@H]2[C@H](COC[C@H](O)CN2Cc2nccs2)O1)NCc1ccc(Oc2ccccc2)cc1 8 · -19 · · · ·
COc1ccccc1C#Cc1ccc2c(c1)O[C@H](CN(C)Cc1cncnc1)[C@@H](C)CN([C@@H](C)CO)S2(=O)=O -1 117 -37 · · · ·
C[C@H]1CN([C@@H](C)CO)C(=O)c2cc(C#Cc3ccncc3)cnc2O[C@H]1CN(C)C(=O)CN(C)C -5 · 3 · · · ·
SMILES C_diff_growth T_cruzi_growth-1 Pf_Dd2_inh T_cruzi_growth-2 T_cruzi_growth-3 3T3_cytotox NIH3T3_tox_2
C[C@@H]1CCCCO[C@H](CN(C)Cc2ccc3c(c2)OCO3)[C@@H](C)CN([C@@H](C)CO)C(=O)c2cc(NC(=O)Nc3ccc(C(F)(F)F)cc3)ccc2O1 -100* ? -66 97* 116* 117* 104*
CNC[C@H]1Oc2ncc(/C=C/c3ccccc3)cc2C(=O)N([C@@H](C)CO)C[C@H]1C · 92 -33 · · · ·
Cc1ccc(S(=O)(=O)N(C)C[C@H]2Oc3ncc(C#CCC(C)C)cc3C(=O)N([C@H](C)CO)C[C@@H]2C)cc1 -4 110* -30 ? 52 4 33*
CNC(=O)C[C@@H]1CC[C@H]2[C@H](COc3ccc(NC(=O)Nc4ccc(F)cc4)cc3C(=O)N2C)O1 -5 -23 2 · · · ·
COc1ccc(S(=O)(=O)Nc2cccc3c2O[C@H](CN(C)S(=O)(=O)c2ccc(F)cc2)[C@H](C)CN([C@@H](C)CO)C3=O)cc1 1 32 7 · · · ·
C[C@@H]1CN([C@@H](C)CO)S(=O)(=O)c2ccc(-c3cccc(F)c3)cc2O[C@@H]1CN(C)S(=O)(=O)c1ccc(F)cc1 7 120 1 · · · ·
C[C@H]1CN([C@@H](C)CO)C(=O)c2cc(NC(=O)c3ccncc3)ccc2O[C@@H]1CN(C)Cc1ccc(C(F)(F)F)cc1 0 75 7 · · · ·
CCCC#Cc1ccc([C@@H]2[C@@H](C#N)N(C(=O)C3CCCCC3)[C@H]2CO)cc1 1 96* -45 91 106* 26 53*
C[C@@H]1CN([C@@H](C)CO)S(=O)(=O)c2ccc(-c3ccccc3)cc2O[C@@H]1CN(C)CC1CC1 · 71 -44 · · · ·
CC(C)C#Cc1ccc2c(c1)O[C@@H](CN(C)C(=O)c1cccc(F)c1)[C@@H](C)CN([C@H](C)CO)S2(=O)=O 16 105* -67 102* 61 15 54*

Source: PubChem
